# Source: PubChem BioAssay (NCI)
# About 83,000 compounds went through this panel and 20% of them were active in at least one assay; those are over-represented in the sample as a whole.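 Each cell line was grown in a 96-well plate and treated with one concentration of compound for 48 hours. Values below 10 were considered active.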 Active and inactive are the calls of the source.
# Tested on: T-47D breast
# Test: NCI-60 one-dose screen, 48 h (100 = growth as untreated, 0 = no growth, -100 = all killed)
# Settings: 10 µM unless noted
row,Compound,growth
1,Cc1ccc2c(c1)=C/C(=C\c1cc(-c3ccccc3)oc1O)C(=O)N=2,97.7% (inactive)
2,O=C(CSc1nnc(-c2cnccn2)n1-c1ccccc1)c1ccc(Cl)cc1,85.9% (inactive)
3,CCC(=C(c1ccc(OCCN2CCCCC2)cc1)c1ccc(OCCN2CCCCC2)cc1)c1ccc(Cl)cc1,-68.3% (active)
4,O=C(Nc1ccc(Oc2cccc(Cl)c2)c(Cl)c1)c1cnccn1,40.7% (inactive)
5,CCCNc1nc2ccccc2c2c1S(=O)(=O)c1ccc(Cl)cc1C2=O,-1.34% (active)
6,C=CCOC(=O)Nc1cccn([C@H](Cc2ccccc2)C(=O)NCCC(C)C)c1=O,93.8% (inactive)
7,N#Cc1c(-c2ccc(Cl)cc2)nc(NN2C(=O)c3ccccc3C2=O)nc1N1CCOCC1,94.7% (inactive)
8,N#Cc1nc(-c2ccc(F)cc2)oc1S(=O)(=O)N1CCCCC1,2.97% (active)
9,COc1ccc2cc1Oc1ccc(cc1)C[C@H]1c3c(cc4c(c3Oc3cc5c(cc3OC)CCN(C)[C@@H]5C2)OCO4)CCN1C,115% (inactive)
10,C=C1C(=O)O[C@H]2[C@H]1CC/C(COC(=O)/C=C\C(=O)NCc1ccc(Cn3c(=O)sn(CCI)c3=O)cc1)=C\CC[C@@]1(C)O[C@@H]21,57.6% (inactive)
11,CCOC(=O)c1c(NC(=O)c2ccc(Cl)cc2)sc2c(CN(C)C)c(O)ccc12,71.4% (inactive)
12,CSc1nc(N)c(NS(=O)(=O)c2ccc(C(C)=O)cc2)c(=O)[nH]1,102% (inactive)
13,COc1cc2c(c(OC)c1OC)CCC(c1cccc(C(=O)Nc3cccc(Cl)c3)c1)O2 (stereo not drawn),36.7% (inactive)
